Source: PubChem BioAssay AID720711 (National Center for Advancing Translational Sciences (NCATS), 2013)
Hit rate of the full screen: of about 360,000 compounds, about 290 (0.081%) were called active. Entries that show only a call come without a potency. Calls follow the shape of the dose curve; as a rule, active = well fitted activation curve with a large enough effect; inconclusive = small, poorly fitted or top-dose-only effect; inactive = no such curve, though single readings can be large or run the other way. This excerpt belongs to a sample that is enriched for actives.

target: Rap guanine nucleotide exchange factor 4 (Homo sapiens) (UniProt Q8WZA2); assay: qHTS for Agonist of cAMP-regulated guanine nucleotide exchange factor 4 (EPAC2): primary screen; settings: biochemical qHTS; Potency: EPAC2 activation; series mostly up to 154 µM; also: nearly all actives have a fitted effect of over 50% in size
How it was run: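 In this primary screen, activation is scored as increased exchange of BODIPY-GDP from Rap1B by 100 nM EPAC2, with 50 uM GDP as competitor. Signal is normalized to the 6.5 mM cAMP agonist control.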
Potency is read from the fitted curve at half-maximal effect.

Sequence of Rap guanine nucleotide exchange factor 4 (Homo sapiens) (Q8WZA2 whole entry, looked up): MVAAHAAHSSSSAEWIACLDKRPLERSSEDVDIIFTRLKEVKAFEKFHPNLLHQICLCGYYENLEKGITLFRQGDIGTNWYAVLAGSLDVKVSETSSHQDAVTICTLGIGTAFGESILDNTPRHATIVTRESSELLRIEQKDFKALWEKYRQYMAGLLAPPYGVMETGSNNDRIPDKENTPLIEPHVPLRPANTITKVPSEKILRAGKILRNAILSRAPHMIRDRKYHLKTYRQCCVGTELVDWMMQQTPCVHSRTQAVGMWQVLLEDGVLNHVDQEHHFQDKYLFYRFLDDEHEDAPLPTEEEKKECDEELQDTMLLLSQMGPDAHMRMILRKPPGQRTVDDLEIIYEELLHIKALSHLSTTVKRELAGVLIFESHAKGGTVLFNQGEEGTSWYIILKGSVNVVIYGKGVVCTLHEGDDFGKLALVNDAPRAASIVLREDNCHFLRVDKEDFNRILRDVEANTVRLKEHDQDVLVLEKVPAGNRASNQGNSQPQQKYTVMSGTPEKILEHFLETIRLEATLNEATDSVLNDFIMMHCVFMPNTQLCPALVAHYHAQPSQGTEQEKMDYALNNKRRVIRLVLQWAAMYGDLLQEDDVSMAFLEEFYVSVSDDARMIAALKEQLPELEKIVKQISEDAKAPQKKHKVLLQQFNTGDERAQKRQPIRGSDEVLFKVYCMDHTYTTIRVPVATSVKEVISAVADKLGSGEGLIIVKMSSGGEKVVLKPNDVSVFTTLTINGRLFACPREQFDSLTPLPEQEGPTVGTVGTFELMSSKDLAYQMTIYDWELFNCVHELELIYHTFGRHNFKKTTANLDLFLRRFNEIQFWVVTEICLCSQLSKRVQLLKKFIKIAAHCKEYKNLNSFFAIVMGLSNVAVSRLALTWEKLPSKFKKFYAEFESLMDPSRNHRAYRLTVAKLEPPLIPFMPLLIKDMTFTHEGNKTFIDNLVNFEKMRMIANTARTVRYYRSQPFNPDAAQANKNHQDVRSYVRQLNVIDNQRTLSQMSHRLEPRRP

Row | SMILES | Potency
1 | O=C1/C(=C/c2coc3ccc(O)cc3c2=O)SC(=S)N1c1ccccc1 | inactive
2 | Cc1cc2nc3c(=O)n(Cc4ccccc4)c(=O)[nH]c3nc2cc1N | 112 µM (active)
3 | Cc1cc(OCC(=O)N(C)c2c(N)n(Cc3ccccc3)c(=O)[nH]c2=O)c(C(C)C)cc1Cl | inactive
4 | COC(=O)Cc1csc(/N=C/c2c(O)n(-c3cccc(C(F)(F)F)c3)c(=O)c3ccccc23)n1 | inactive
5 | Cc1ccc(S(=O)(=O)N2CCC(C(=O)N[C@@H](C)C(=O)NCCc3ccccc3)CC2)cc1 | inactive
6 | CC(C)(C)OC(=O)NC(Cc1ccccc1)C(=O)NC(CSC1CCCCO1)C(=O)NN (configuration not stated) | inactive
7 | NC(=O)COC(=O)c1sc2cc(F)ccc2c1Cl | inactive
8 | N#CCCN1CCN(S(=O)(=O)c2ccc(S(=O)(=O)NC3CC3)cc2)CC1 | inactive
9 | C=CCn1c(N)c(S(=O)(=O)c2cccs2)c2nc3ccccc3nc21 | 10 µM (active)
10 | COCc1cc(C(C)=O)ccc1OC | inactive
11 | O=C(O)CCCCCCCCc1cn(CN2C(=O)c3ccccc3C2=O)nn1 | inactive
12 | CCc1noc(C)c1C(=O)N1CCCC(N2CCN(c3ccc(F)cc3)CC2)C1 (configuration not stated) | inactive
13 | O=C(COc1ccc(S(=O)(=O)N2CCOCC2)cc1Cl)N1CCOCC1 | inactive
14 | Cc1ccc(CSc2nsc(C)c2C#N)cc1 | inactive
15 | COc1ccc(NC(=O)C(=O)NCC(c2ccco2)N2CCc3ccccc3C2)cc1 (configuration not stated) | inactive
16 | Cc1ccc(SCC(=O)c2cc(C)c(OC(=S)N(C)C)c(C)c2)cc1 | inactive
17 | CSCCC(NC(N)=O)C(=O)N(C)CC(=O)Nc1ccc(C)cc1 (configuration not stated) | inactive
18 | Cc1ccc2c(=O)oc(N(C)C)nc2c1 | inactive
19 | C=CCN1CN(S(=O)(=O)c2ccc(OC)cc2)c2nc3ccccc3nc21 | inactive

Row | SMILES | Potency
20 | Nc1nnc(SCCN2C(=O)c3ccccc3S2(=O)=O)s1 | inactive
21 | Cc1cccc(-n2c(O)c(C=Nc3ccccc3N)c(=O)[nH]c2=O)c1 | inactive
22 | COCc1[nH][nH]c(=O)c1C=Nc1ccc(F)cc1F | inactive
23 | CCOc1cccc(C(=O)Nc2cnn(Cc3ccccc3)c2)c1 | inactive
24 | CCc1nccn1CCC(=O)N1CCCC(N2CCN(c3ccccc3F)CC2)C1 (configuration not stated) | inactive
25 | CCCn1c(C)cc(/C=C(\C#N)C(=O)OCC(=O)N(C)c2c(N)n(Cc3ccccc3)c(=O)[nH]c2=O)c1C | inactive
26 | COc1ccc(NC(=O)CCCOc2ccc(C(C)=O)cc2)cc1S(=O)(=O)N1CCCCC1 | inactive
27 | COc1ccc2c(CC(=O)OCC(=O)NC(N)=O)coc2c1 | inactive
28 | CC(C)C[C@H]1CN=C(Nc2ccccc2)N1CC1CCCCC1 | inactive
29 | CCCCCCc1cc2cc(-c3nnc(-c4ccccc4)o3)c(=O)oc2cc1O | 44.7 µM (active)
30 | COc1cccc(N(CC(=O)NC2CCCC2)C(=O)CCCC(=O)Nc2ccccn2)c1 | inactive
31 | CC(=O)c1nc(N2C(=O)C3CC=C(C)CC3C2=O)sc1C (configuration not stated) | inactive
32 | COc1ccc(CNC(=O)c2ccc(-c3cccnc3)c3ccoc23)cc1OC | inactive
33 | Oc1ccc2ccc3cccc[n+]3c2c1 | 100 µM (active)
34 | CCCN(CC(=O)Nc1ccc(OC)c(OC)c1)CC(=O)Nc1ccc(F)c(F)c1F | inactive
35 | COc1cc(C)c(Cl)cc1S(=O)(=O)n1ccnc1 | inactive
36 | COc1ccc(OCC(=O)OCC(=O)Nc2ccc(S(=O)(=O)N3CCCCC3)cc2)cc1 | inactive
37 | C[C@@H](C(=O)N1CCNCC1)n1cc(CCC(=O)O)nn1 | inactive
38 | CCn1nc(C)c(CNC(=O)C2CCC(=O)N(Cc3cccc(F)c3)C2)c1C (configuration not stated) | inactive

Row | SMILES | Potency
39 | O=C(Nc1ccccc1)Oc1cccc2cccnc12 | inactive
40 | Cc1nn(C(C)C(=O)NCCC2=CCCCC2)c(=O)c2nn(-c3ccccc3)c(C)c12 (configuration not stated) | inactive
41 | COC(=O)[C@@]12C[C@@H](CC(=O)NCCCCc3ccccc3)C(=O)N(Cc3ccccc3)C1=CCC(C)(C)C2 | inactive
42 | COC(=O)c1sc(N2CCN(Cc3ccccc3)CC2)nc1N | inactive
43 | Cc1ccc(N=C2SCCCN2C(=O)c2cccc(N3C(=O)CCC3=O)c2)cc1Cl | inactive
44 | Cc1cc(-c2ccccc2)n2nc(C)c(-c3ccccc3)c2n1 | inactive
45 | COc1ccc(-c2ocnc2C(=O)Nc2ccc3c(c2)CCC3)cc1 | inactive
46 | Cc1ccc(S(=O)(=O)N2[C@@H](Cc3ccccc3)CO[C@H]2CC(=O)OCc2ccccc2)cc1 | inactive
47 | CC(Sc1ccccc1F)C(=O)Nc1cccc(S(=O)(=O)N2CCOCC2)c1 (configuration not stated) | inactive
48 | COc1ccccc1CCNC(=O)c1c(C)nn(CC(C)C)c1Cl | inactive
49 | CCOC(=O)c1c(NC(=S)Nc2ccccc2)sc2c1CCN(C)C2 | inactive
50 | CSc1nnnn1-c1c(C)cc(C)cc1C | inactive
51 | Cc1ccc(NC(=S)N2CCCC(c3ccccc3)=N2)cc1 | inactive
52 | CCN(CC)CCn1c(N)c(S(=O)(=O)c2ccccc2)c2nc3ccccc3nc21 | inactive
53 | COc1ccc(C(=O)Nc2nc(-c3ccc(OC)cc3)c(-c3ccc([N+](=O)[O-])cc3)s2)cc1 | 112 µM (active)
54 | O=C(CCCl)Nc1ccc(S(=O)(=O)NCc2ccco2)cc1 | inactive
55 | O=C(CSc1ccc(-c2cccs2)nn1)Nc1ccccc1F | inactive
56 | CN(C)C(=O)c1nc2ccc(Cl)cn2c1CNCc1cccc(OC(F)(F)F)c1 | inactive
57 | CC1CCN(c2ccc3c(c2)S(=O)(=O)c2cc(C(=O)O)ccc2C3=O)CC1 | inactive
